Each structure is given as a SMILES string. Compounds without any hit were thinned out: in the full panel of roughly 83,000, 20% have a hit.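 Method: cells in 96-well plates; compound added at one concentration; 48 h incubation; percent growth measured; values under 10 scored active.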 Activity calls are given as the source filed them.

Our source for the growth values is PubChem BioAssay (NCI).

The subject of the assay is HL-60(TB) leukemia. Description: NCI-60 one-dose screen, 48 h (100 = growth as untreated, 0 = no growth, -100 = all killed). As to conditions: 10 µM unless noted.
For `O=C(C1=Cc2cc3ccccc3n2Cc2cnnn21)c1ccc(F)cc1`, the growth was 98% (inactive). On to `CCOC(=O)/C=C1\S/C(=N\Nc2ccc([N+](=O)[O-])cc2[N+](=O)[O-])N(Cc2ccccc2)C1=O`, for which the growth is 76.3% (inactive).

As for `O=C1OC(N(Cc2ccc(Cl)cc2)c2ccccc2)c2ccccc21` (stereo not given), the growth is 93.8% (inactive). With `CNc1ccc2c(c1)c1ccccc1n2C` the figure was 93.7% (inactive); with `O=C1/C(=C\C(Cl)=C/c2ccc([N+](=O)[O-])cc2)SC(=S)N1CCc1ccc(O)cc1`, 2.21% (active); with `COc1ccc(-n2[nH]c3c(cnc4ccccc43)c2=O)cc1`, 97.3% (inactive).

Regarding `Cc1c(CC(=S)N2CCOCC2)nnn1-c1cccc(C(F)(F)F)c1`, the growth is 100% (inactive). With `Cc1ccccc1/C=C/C(=O)c1cccc(OCCCCOc2cccc(C(=O)/C=C/c3ccccc3C)c2)c1` the figure was 81.8% (inactive); with `CN1CCc2nc3sc(C(N)=O)c(N)c3c(-c3cccs3)c2C1`, 7.35% (active); with `c1ccc(Sc2ncnc3ccccc23)cc1`, 74.1% (inactive). The result for `COC(=O)c1c[nH]c2cc(OC(C)C)c(OC(C)C)cc2c1=O` reads 106% (inactive); that for `S=c1n(CNc2ccc(Cl)nn2)nc(-c2cc(Cl)cc(Cl)c2Cl)n1/N=C/c1ccc(Cl)cc1`, 3.47% (active). Regarding `Cc1ccc2nc(Cl)c(-c3nc4ccccc4o3)cc2c1`, the growth is 94.4% (inactive). Take `Clc1ccc2c(c1)-c1ccccc1C1=NCCN12`: the growth is 38.1% (inactive). For `CC1=NC(c2ccc(Cl)cc2)C2=C(N1)/C(=C/c1ccc(Cl)cc1)CCC2` (stereo not given), the growth was 85.8% (inactive).
